{"source": "PubChem BioAssay AID686996", "about": "(Broad Institute, 2013)", "note": "Values joined by “and” are separate entries in the source; they are usually repeats but may differ in a detail not shown here. Equal values may be shown once. The campaign covered roughly 350,000 compounds. About 1,900 (0.54%) were called active.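 Rule for the calls: active = mean inhibition across replicates at least about 35%, with every replicate also reaching that limit (limit read from the data); inconclusive = only one of the two criteria met; inactive = neither criterion met.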 What follows is part of a selection rich in actives, with near analogues and random picks from the rest.", "data": [{"biological_target": "Caspase-6 (Homo sapiens) (UniProt P55212)", "sequence (P55212 24-179 limits assumed)": "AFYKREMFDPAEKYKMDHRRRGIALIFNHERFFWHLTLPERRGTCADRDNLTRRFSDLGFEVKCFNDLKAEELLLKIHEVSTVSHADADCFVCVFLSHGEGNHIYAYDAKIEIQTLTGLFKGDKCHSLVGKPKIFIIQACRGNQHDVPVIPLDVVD", "sequence (P55212 194-293 limits assumed)": "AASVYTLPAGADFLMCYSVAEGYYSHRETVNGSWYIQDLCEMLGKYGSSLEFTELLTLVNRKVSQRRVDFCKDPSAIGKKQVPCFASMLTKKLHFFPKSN", "experiment": "human caspase-6 inhibitors, primary screen, biochemical, VEID-R110 fluorescence, single point, set 2 (AID 686996);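 note: 0% = median of neutral control wells and 100% = no fluorescence left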", "conditions": "purified caspase-6, Z-VEID-R110 cleavage fluorescence; at 12.5 µM; active compounds read high", "values": [{"molecule": "Brc1ccc2c(c1)CNCc1cnnn1-2", "inhibition": "-1.24% (inactive)"}, {"molecule": "COc1cccc(N2C(=O)NC(=O)/C(=C\\c3cn(C)c4ccccc34)C2=O)c1", "inhibition": "4.46% (inactive)"}, {"molecule": "CCOC(=O)c1cccc(C2=C(CNC(=O)c3ccncc3)[C@H]3CC[C@@H](C2)N3Cc2ccccc2)c1", "inhibition": "0.927% (inactive)"}, {"molecule": "O=C1NC(=O)N(Cc2ccco2)C(=O)/C1=C\\c1cccn1CCOc1ccccc1", "inhibition": "61.1% (active)"}, {"molecule": "c1cc2c(c(NC3=NCCCS3)c1)CCCC2", "inhibition": "-1.96% (inactive)"}, {"molecule": "COC(=O)[C@H]1[C@H](CO)[C@H]2Cn3c(cccc3=O)[C@H]2N1CC1CC1", "inhibition": "1.75% (inactive)"}, {"molecule": "O=C1NC(=O)N(Cc2ccco2)C(=O)/C1=C\\c1ccc(-c2ccc(F)cc2)o1", "inhibition": "73.9% (active)"}, {"molecule": "COC(=O)[C@H]1[C@H](CO)[C@H]2Cn3c(ccc(C4=CCCC4)c3=O)[C@@H]1N2C(=O)CC1CC1", "inhibition": "2.1% (inactive)"}, {"molecule": "CCOC(=O)[C@@H]1[C@@H]2NC(=O)N[C@@]1(C)Oc1ccccc12", "inhibition": "1.71% (inactive) and -2.72% (inactive)"}, {"molecule": "COC(=O)[C@@H]1[C@@H](CO)[C@@H]2Cn3c(ccc(-c4cccc(C(=O)N(C)C)c4)c3=O)[C@H]1N2C(=O)NC(C)C", "inhibition": "0.335% (inactive)"}, {"molecule": "Cc1ccccc1N1C(=O)NC(=O)/C(=C\\c2cc(C)n(C)c2C)C1=O", "inhibition": "3.93% (inactive)"}, {"molecule": "Cc1ccc(-n2c(C)cc(/C=C3\\C(=O)NC(=O)N(C)C3=O)c2C)cc1C", "inhibition": "12.1% (inactive)"}, {"molecule": "COc1ccc(CN2C(=O)NC(=O)/C(=C\\c3ccc(OC)c(OC)c3OC)C2=O)cc1", "inhibition": "4.46% (inactive)"}, {"molecule": "COc1cc(OC)cc(C(=O)NCCN2CCC3(CC2)C(=O)NCN3c2ccccc2)c1", "inhibition": "-14.3% (inactive)"}, {"molecule": "O=C(Cc1ccccn1)N1CCCCN2[C@@H](CO)[C@@H](c3ccc(C#Cc4ccccc4)cc3)[C@@H]2C1", "inhibition": "-4% (inactive)"}, {"molecule": "O=C(Cc1ccccn1)N1CCCCN2[C@H](C1)[C@H](c1ccc(-c3ccccc3F)cc1)[C@@H]2CO", "inhibition": "1.27% (inactive)"}, {"molecule": "O=C1NC(=O)N(c2ccccc2)C(=O)/C1=C/c1ccc([N+](=O)[O-])s1", "inhibition": "49.9% (active)"}, {"molecule": "Cc1cc(/C=C2/C(=O)NC(=O)N(Cc3ccco3)C2=O)c(C)n1-c1ccc(C(=O)O)cc1", "inhibition": "50.7% (active)"}, {"molecule": "Cc1c(C(=O)O)cccc1-n1c(C)cc(/C=C2\\C(=O)NC(=O)N(c3ccc4c(c3)OCO4)C2=O)c1C", "inhibition": "26.5% (inactive)"}, {"molecule": "CC(C)CN1Cc2cc(N3CCCCC3)ccc2-n2nncc2C1", "inhibition": "-0.486% (inactive)"}, {"molecule": "COc1ccc(N2C(=O)/C(=C/c3ccco3)C(=O)NC2=S)cc1", "inhibition": "-1.07% (inactive)"}, {"molecule": "O=C1NC(=O)N(CCc2ccc(F)cc2)C(=O)/C1=C/C=C/c1ccccc1", "inhibition": "-1.88% (inactive)"}, {"molecule": "COc1cccc(N2C(=O)NC(=O)/C(=C\\c3ccc([N+](=O)[O-])s3)C2=O)c1", "inhibition": "46% (active)"}, {"molecule": "COC(=O)C1=C(c2ccc(C(C)=O)cc2)C[C@@H]2CC[C@H]1N2C(=O)NCCNC(C)=O", "inhibition": "35.3% (active)"}, {"molecule": "COC(=O)C1=C(c2ccc3ccccc3c2)C[C@@H]2CC[C@H]1N2C(=O)NCCO", "inhibition": "-0.313% (inactive)"}, {"molecule": "O=C1NCN(c2ccccc2)C12CCN(C(c1cccs1)c1nnnn1C1CCCCC1)CC2", "note": "(stereo not given)", "inhibition": "0.584% (inactive)"}, {"molecule": "CCOC(=O)[C@]12Cc3ccccc3[C@H]1N(C1CCCCC1)C(=O)c1cc(OC)ccc12", "inhibition": "1.66% (inactive)"}, {"molecule": "O=C(O)COc1ccccc1/C=C1\\C(=O)NC(=O)N(CCC2=CCCCC2)C1=O", "inhibition": "9.11% (inactive)"}, {"molecule": "COC1C(O)C(C)OC(OC2CCC3(C=O)C(CCC4C3CCC3(C)C(C5=CC(=O)OC5)CCC43O)C2)C1O", "note": "(stereo not given)", "inhibition": "0.09% (inactive)"}, {"molecule": "COC(=O)C1=C(c2ccccc2)C[C@@H]2CC[C@H]1N2C(=O)NCc1ccco1", "inhibition": "2.09% (inactive)"}]}]}
